Results taken from PubChem BioAssay (NCI).
The panel holds about 83,000 compounds, 20% with a hit somewhere; the sample as a whole holds those more often.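 For each line, cells grew in 96-well plates with the test compound present at a single concentration for 48 hours.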 Values without a mark were called inactive. The source made the active and inactive calls. The calls were made as follows: active = growth percent below 10; inactive = the rest.

Key:
Test in all cases: NCI-60 one-dose screen, 48 h (100 = growth as untreated, 0 = no growth, -100 = all killed)
Conditions in all cases: 10 µM
[1] = tested on: K-562 leukemia
[2] = tested on: MALME-3M melanoma
[3] = tested on: MDA-MB-231 breast
[4] = tested on: RXF 393 renal
[5] = tested on: SF-268 CNS
[6] = tested on: SF-295 CNS
[7] = tested on: SF-539 CNS
[8] = tested on: UACC-257 melanoma
[9] = tested on: M14 melanoma
[10] = tested on: HCT-15 colon
[11] = tested on: HT29 colon
[12] = tested on: SNB-75 CNS
[13] = tested on: SNB-19 CNS
[14] = tested on: U251 CNS
[15] = tested on: PC-3 prostate
[16] = tested on: SK-MEL-5 melanoma
[17] = tested on: UACC-62 melanoma
[18] = tested on: LOX IMVI melanoma
[19] = tested on: SK-MEL-2 melanoma
[20] = tested on: SK-MEL-28 melanoma

| Structure (SMILES) | growth [1] | growth [2] | growth [3] | growth [4] | growth [5] | growth [6] | growth [7] | growth [8] | growth [9] | growth [10] | growth [11] | growth [12] | growth [13] | growth [14] | growth [15] | growth [16] | growth [17] | growth [18] | growth [19] | growth [20] |
| --- | --- | --- | --- | --- | --- | --- | --- | --- | --- | --- | --- | --- | --- | --- | --- | --- | --- | --- | --- | --- |
| CN(C)C(=S)N/N=C\C=N/NC(=S)N(C)C | 1.44% (active) | 58.5% | 37.3% | 55.4% | 84.6% | 68.8% | 84.6% | 33.4% | 47.9% | 31.5% | 13.5% | 64% | 90.3% | 42.8% | -18.4% (active) | 64.8% | 73.2% | 43.9% | 85% | – |
| Nc1nc(-c2ccccc2Cl)cc(-c2ccc(Cl)cc2Cl)n1 | 27.3% | 86.6% | 65% | 75.8% | 65.9% | 38.7% | 72.2% | 93% | 53.5% | 90.2% | 36.6% | 30.5% | 78.1% | 65% | 74.2% | 75.2% | 63.1% | 55.4% | 96.3% | 88% |
| N#Cc1ncc(Br)c(NC2CCCCCC2)n1 | 97.1% | 145% | 98% | 95.2% | 111% | 93.4% | 99.5% | 95% | 114% | 92.3% | 120% | 83.8% | 91.5% | 92% | 92.5% | 103% | 95.5% | 101% | 104% | 104% |
| O=C(Nc1ccc(CN2CCc3nc4cc(O)c(O)cc4cc32)cc1)c1ccc(Cl)c(Cl)c1 | 115% | 93% | 103% | 89.4% | 96.6% | 101% | 94.2% | 103% | 98.4% | 101% | 109% | 89.2% | 96.7% | 105% | 101% | 90.7% | 97% | 104% | 105% | 96.8% |
| CC(=O)OCc1cc(-c2nc3ccccc3[nH]c2=O)nn1-c1ccc(Cl)cc1 | 93.4% | 108% | 98.1% | 102% | 109% | 96.5% | 90.2% | 14.8% | 97.2% | 88% | 104% | 98.6% | 89.4% | 100% | 99% | 97.8% | 89.3% | 102% | 100% | 107% |
| CC(=O)O[C@]1(C)CC[C@H]2[C@H](CNCCc3ccc(Cl)cc3)C(=O)O[C@@H]2C2=C(C)C(=O)C[C@H]21 | 79.4% | 84.2% | 90.5% | 115% | 91% | 105% | 106% | 76.4% | 88.4% | 88.4% | 90% | 64.1% | 79.4% | 91.3% | 86.9% | 92.2% | 97.9% | 90.6% | 114% | 101% |
| O=C1/C(=C/c2ccc([N+](=O)[O-])s2)Oc2ccccc21 | -14.5% (active) | -60.9% (active) | -70.3% (active) | -81.1% (active) | -54.2% (active) | -37.4% (active) | -77% (active) | -54.6% (active) | -40.9% (active) | -15.5% (active) | -15% (active) | -7.58% (active) | -0.508% (active) | -76.5% (active) | -23.2% (active) | -64.8% (active) | -80.4% (active) | -70.4% (active) | -48.9% (active) | -35.9% (active) |
| O=C1/C(=C\c2ccccc2)CN(C(=O)c2ccccc2F)C/C1=C\c1ccccc1 | 0.045% (active) | -34.5% (active) | 12.7% | -78.2% (active) | 16.9% | 6.51% (active) | 40.5% | -10.1% (active) | -59.5% (active) | -28.5% (active) | -46.7% (active) | 53.5% | 51% | -36% (active) | 8.54% (active) | -48.6% (active) | -17.4% (active) | -86% (active) | 54.8% | -56.7% (active) |
| Cc1ccc(S(=O)(=O)Oc2ccc3c4c(c(=O)oc3c2)CCCCC4)cc1 | 36.7% | 71.9% | 74.5% | 68.6% | 77.2% | 48.7% | 39.8% | 32% | 71% | 41.3% | 6.29% (active) | 76.2% | 86.8% | – | 33.5% | 20.5% | 56.5% | 62.8% | – | 79.5% |
| O=C1CC[C@@H]2CCCC[C@@H]2C1 | 110% | 98.8% | 96% | 130% | 113% | 110% | 102% | 116% | 101% | 113% | 107% | 95.2% | 102% | 108% | 85.3% | 110% | – | 101% | – | 112% |
| CC(=O)[C@H]1CC[C@H]2[C@@H]3CCC4=CC(=O)C=C[C@]4(C)[C@H]3CC[C@]12C | 76.6% | 89.3% | 100% | 125% | 102% | 92.5% | 87.9% | 87.8% | 107% | 106% | 96.2% | 90.3% | 114% | – | 87.7% | 82.5% | 80.3% | 88.6% | 102% | 109% |
| CCN(CC)CCSCCN(CC)CC | 100% | 106% | 118% | 104% | 106% | 101% | 97% | 97.6% | 111% | 97.9% | 104% | 96.3% | 106% | 91.7% | 96.5% | 99.6% | – | 99% | – | 103% |
| CN(C)C=Nc1cc(Cl)ccc1Cl | 110% | 118% | 103% | 112% | 112% | 97% | 111% | 90.2% | 107% | 103% | 100% | 89.8% | 95.3% | 115% | 99.8% | 101% | – | 102% | 97% | 102% |
| COc1cc(Cl)cc(-c2nn(-c3cccc(NC(=O)c4ccc(N5CCOCC5)c(C(F)(F)F)c4)c3)cc2-c2ccncc2)c1 | 4.03% (active) | 57.9% | 11.4% | 12.4% | 67.3% | 2.6% (active) | 52.1% | 63.6% | 56.7% | 17.3% | 21.2% | 34.9% | 75.5% | – | 29.1% | 71.5% | 67.8% | 47.3% | 64.9% | 53.2% |
